Several values for one entry are separate records, joined by “and”; a condition that tells them apart may be missing. Equal values may be shown once. The whole screen tested about 310,000 compounds, of which about 1,000 (0.32%) were called active. Only a sample is shown. Measured potencies and affinities stand elsewhere. A number with no mark means an inactive call. How the calls were made is not given here.
Assay: PhoP regulon inhibitors, Salmonella typhi PhoP promoter GFP reporter, confirmatory (AID 1850);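 further: 0% = induced wells with vehicle and 100% = uninduced wells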
Settings: fluorescence, 4 h, at 50 µM, stronger effect = higher value

SMILES	inhibition
CCc1ccccc1NNC(=O)c1cc(C)on1	-26.6%
Cc1cc(OCC(=O)N2CCC(C(=O)O)(c3ccccc3)CC2)c2c(C)c(C)c(=O)oc2c1	1.07%
O=C(Cn1cnc2c(oc3ccccc32)c1=O)N1CCCc2ccccc21	1.66%
Cc1cc(NC(=O)c2cccc(S(=O)(=O)N3CC(c4ccccc4)CC3=O)c2)no1 (stereo not given)	-38.2%
O=C1CC(C(=O)Nc2ccccc2)S/C(=N\NC(=O)c2ccccc2Cl)N1 (stereo not given)	21.9%
OC(c1cc(C(F)(F)F)nc2c(Cl)cc(Cl)cc12)C1CCCCN1 (stereo not given)	0.54%
COc1ccc(OC)c(C(O)C2CCCCN2)c1 (stereo not given)	-3.76%
OC(c1cc(-c2ccc(C(F)(F)F)cc2)nc(C(F)(F)F)c1)C1CCCCN1 (stereo not given)	-0.73%
O=C(O)c1cc(C(F)(F)F)nc2c(C(F)(F)F)cccc12	-2.04%
COc1ccc(C2Cc3ccccc3C(=O)O2)cc1 (stereo not given)	7.74%
CSCCC(NC(N)=O)C(=O)NCc1cccc(Cl)c1 (stereo not given)	3.4%
CN(C(=O)c1ccco1)c1nc(-c2ccccc2)cs1	-0.59%
CN(C)C(=O)c1cn(-c2ccccc2)nc1-c1cc2ccccc2oc1=O	-9.39%
CSC1=NC(C)(C)C=C(/C=C/c2ccc(Cl)cc2Cl)N1	4.11%
Clc1ccc(/C=C/c2nc3ccccc3[nH]2)c(Cl)c1	7.7%
CC(c1ccccc1)N1CC(C(=O)NC2CCCC2)CC1=O (stereo not given)	-13.4%
CCOC(=O)CC1(NC(=O)C2CCC(=O)N(Cc3ccccc3F)C2)CCCCC1 (stereo not given)	-14.3%
CN(C)CCCN(C(=O)c1ccco1)c1nc2c(F)cc(F)cc2s1	1.38%
CCn1cc(C(=O)O)c(=O)c2cc(F)c(N3CCN(C(=S)NC(=O)c4ccccc4Br)CC3)cc21	-18.1%
CCn1cc(C(=O)O)c(=O)c2cc(F)c(N3CCN(C(=S)NC(=O)c4ccccc4Cl)CC3)cc21	11.6%
Cc1cc(S(=O)(=O)Nc2ccc(C(=O)N3CCN(c4ccccc4O)CC3)cc2)ccc1F	-8.67%
COc1ccc(Cn2cc(F)c(=O)n(C)c2=O)cc1[N+](=O)[O-]	4.35%
Cc1ccc(S(=O)(=O)N2CCCC(C(=O)NCC3COCCO3)C2)cc1 (stereo not given)	-3.93%
O=C(N/N=C\c1ccc(-c2ccccc2[N+](=O)[O-])o1)C1COc2ccccc2O1 (stereo not given)	6.46%

SMILES	inhibition
O=C(N/N=C/c1cccc([N+](=O)[O-])c1)C1COc2ccccc2O1 (stereo not given)	-0.57%
O=C(N/N=C\c1ccc(O)c([N+](=O)[O-])c1)C1COc2ccccc2O1 (stereo not given)	1.19%
COc1cc([N+](=O)[O-])cc(/C=N\NC(=O)C2COc3ccccc3O2)c1O (stereo not given)	16.3%
CCOC(=O)C1(Cc2ccccc2C(F)(F)F)CCN(Cc2ccon2)CC1	-14.2%
O=C(Cn1cnc(S(=O)(=O)N2CCCC2)c1)Nc1cccc(Br)c1	-2.76%
O=C(Nn1cnnc1)c1ccccc1-c1ccccc1	9.02%
COc1cccc(-c2ccc3nnc(SCC(=O)N4CCCC4)n3n2)c1	1.13%
CCN1C(=O)NC(c2ccc(Cl)cc2)C2=C1CCCC2=O (stereo not given)	-16.4%
O=C(CN1CCCC1)N1CCCC(c2ccc(F)cc2)c2ccc(F)cc21 (stereo not given)	-12.7%
OCCN1CCN(CC(O)COC(c2ccc(F)cc2)c2ccc(F)cc2)CC1 (stereo not given)	-5.69%
N/C(CC(=O)Nc1ccc(F)c(Cl)c1)=N\OC(=O)c1cccs1	-6.75%
CC(=O)Cc1nsc(Nc2ccc(C)cc2)n1	0.05%
COC(=O)c1cc(-c2cccc([N+](=O)[O-])c2)c2c(=O)n(C)c(=O)n(C)c2n1	0.74%
CC1CCC(C(C)C)C(OC(=O)CSc2nccc(=O)[nH]2)C1 (stereo not given)	-9.72%
CC1CCC(C(C)C)C(OC(=O)COC(=O)c2ccc(N)cc2)C1 (stereo not given)	-3.86%
CC1CCC(C(C)C)C(OC(=O)Cn2c(-c3ccc(Br)cc3)[n+](C)c3ccccc32)C1 (stereo not given)	-12.1%
CC1CCC(C(C)C)C(OC(=O)COC(=O)c2ccccc2N)C1 (stereo not given)	-3.26%
CC1CCC(C(C)C)C(OC(=O)Cn2c(-c3ccc(F)cc3)[n+](C)c3ccccc32)C1 (stereo not given)	9.13%
CC1CCC(C(C)C)C(OC(=O)Cn2c(-c3ccccc3)[n+](C)c3ccccc32)C1 (stereo not given)	7.04% and -8.34%
CCOC(=O)c1cnc2ccc(OC)cc2c1NCCN1CCOCC1	-3.63%
COc1ccc(OC)c(NC(=O)c2nnn(CC(=O)Nc3ccc4c(c3)OCO4)c2N)c1	-17.1%
CN(C(=O)C1CCN(S(=O)(=O)c2cccs2)CC1)C1CCCCC1	-11.4%
CCC(C)(C)c1ccc(OCCCC[n+]2cccc(C)c2C)c(C(C)(C)CC)c1	9.55%
Cc1ccc[n+](Cc2ccc([N+](=O)[O-])cc2)c1	-2.48%

SMILES	inhibition
Cc1cc(=O)oc2cc(OCCCC[n+]3ccccc3)ccc12	-6.05%
CC(=O)Nc1ccc(OCCC[n+]2cccc(C(=O)[O-])c2)cc1	5.76%
CCCCCc1ccc(OCCCC[n+]2ccc(C)cc2)c(CCCCC)c1	-3.58%
CCC(C)(C)c1ccc(OCCCC[n+]2ccc(C)cc2)c(C(C)(C)CC)c1	6.7%
CC(=O)Nc1ccc(OCCC[n+]2ccccc2)cc1	-5.56%
CCCCOc1ccc(CCN)cc1Cl	-8.19%
COc1ccc(N(C(C)C(=O)N/N=C/c2ccc(OCC(C)C)cc2)S(C)(=O)=O)cc1 (stereo not given)	-7.5%
O=c1[nH]c(=O)n(C2CCCCCC2)c(O)c1C=NCc1cccnc1	0.08%
Cn1nc(CC(=O)Nc2ncc(Br)s2)c2ccccc2c1=O	-7.27%
COc1ccc(S(=O)(=O)N2CCCC(C(=O)NC3CC3)C2)cc1Cl (stereo not given)	4.9%
CC1CCCN(C2=NC(=O)/C(=C/c3cn(-c4ccccc4)nc3-c3cccc(S(=O)(=O)N(C)C)c3)S2)C1 (stereo not given)	-7.62%
Cc1cc(Br)c(NC(=O)COC(=O)CSc2nnc(-c3ccc(Cl)cc3)o2)c(Br)c1	6%
Cc1ccc(S(=O)(=O)NCCC(=O)Nc2ccc(Cl)c(Cl)c2)cc1	-0.17%
COCc1cc(=O)n2[nH]c(N)nc2n1	6.29%
CCOC(=O)[C@@H]1[C@H]2COc3cc(OC)ccc3[C@@H]2N2C(=O)N(c3ccc(C)cc3)C(=O)[C@]12C	-2.59%
CC[n+]1c(/C=C/N(C)c2ccccc2)sc2ccc(Cl)cc21	-2.8%
CCn1c(/C=C/N(C)c2ccccc2)[n+](CC)c2ccc(Cl)cc21	20.2%
Cc1ccc(SCC(=O)NCCSC(C)(C)C)cc1	-5.44%
CC(=O)Nc1ccc(S(=O)(=O)NCCCc2ccccc2)cc1	-4.81%
Cc1ccc2nc(N(CCCN(C)C)C(=O)c3ccc(Br)s3)sc2c1	4.27%
Cc1ccc2sc(N(CCCN(C)C)C(=O)c3nc4ccccc4s3)nc2c1C	11.1%
CC(NCc1ccc(Cl)cc1Cl)C(O)c1ccccc1 (stereo not given)	-10%
CC(NCc1ccccc1Cl)C(O)c1ccccc1 (stereo not given)	3.04%
CC(NCc1ccc(Cl)cc1)C(O)c1ccccc1 (stereo not given)	32.7%

SMILES	inhibition
CSc1ccc(CNC(C)C(O)c2ccccc2)cc1 (stereo not given)	20.7%
CCOc1ccc(-c2nc(CSCC(=O)NC3CC3)c(C)o2)cc1	5.51%
O=C(Nc1cc(Cl)ccc1-n1cncn1)c1ccc(F)c(S(=O)(=O)N2CCOCC2)c1	6.99%
CC(C)c1ccc(NC(=S)N2CCN(Cc3ccccc3)CC2)cc1	14.4%
COc1ccc(CNc2nc3ccccc3n2CCN2CCOCC2)cc1	14.4%
COc1ccc(CC(=O)N2CCC(Nc3nc4ccccc4n3Cc3ccc(F)cc3)CC2)cc1	8.15%
CC(C)=C(NC(=O)c1ccccc1Br)C(=O)NCCc1nc2ccccc2[nH]1	3.02%
Cc1ccccc1Nc1nc(Nc2ccccc2C)nc(SC2=NCCS2)n1	5.86%
CCCCNC(=S)NCC(c1ccccc1)c1c[nH]c2ccccc12 (stereo not given)	0.6%
OC(CNCC(c1ccc(Cl)cc1Cl)c1c[nH]c2ccccc12)c1ccccc1 (stereo not given)	-5.36%
O=C(O)CCN1C(=O)c2ccc(NC(=O)C(c3ccccc3)c3ccccc3)cc2C1=O	3.59%
Cn1c(=O)c2c(ncn2CC(=O)Nc2nc(-c3ccccc3Cl)cs2)n(C)c1=O	21.1%
CCc1ccc2nc3nc(C)cc(C)c3c(N)c2c1	-15%
Cc1cc(C)c2c(N)c3cccc(C)c3nc2n1	-7.17%
CC(=O)c1ccc(NC(=O)CSc2nc(N)c3cc4c(nc3n2)CCCC4)cc1	-7.23%
Cc1cc(C)c(OCC(=O)OCC(=O)NCCC2=CCCCC2)c(C)c1	1.39%
CC12CN3CCN(C1)CC(C)(C3)C2=NN	6.55%
Cc1ccccc1/C=N/Nc1nc2ccccc2c(=O)n1O	-20.3%
O=c1c2ccccc2nc(N/N=C/c2ccc(O)cc2)n1O	10.2%
O=C(N/N=C\c1c(O)ccc2ccccc12)c1ccc(O)cc1	-4.79%
Cc1ccc(C(=O)N/N=C/c2c(O)ccc3ccccc23)cn1	-2.29%
Oc1ccc2ccccc2c1/C=N/Nc1ccccc1	-3.44%
NC(=S)N/N=C/c1c(O)ccc2ccccc12	-1.9%
